Compounds without any hit were thinned out: in the full panel of roughly 83,000, 20% have a hit.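 Single-dose data. Exposure time 48 hours. Values below 10 considered active.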 The source made the active and inactive calls.
system: HL-60(TB) leukemia; assay: NCI-60 one-dose screen, 48 h (100 = growth as untreated, 0 = no growth, -100 = all killed); details: 10 µM unless noted

SMILES	growth
CN1CCN(Cc2ccc(C(=O)Nc3cncc(C#Cc4cnc5cccnn45)c3)cc2C(F)(F)F)CC1	1.37% (active)
C=C[C@H]1CCC/C=C/[C@@H]2C[C@H](O)C[C@H]2[C@H](O)/C=C/C(=O)O1	-0.65% (active)
COc1ccc(-c2c(N)n[nH]c2-c2cc(OC)c(OC)c(OC)c2)cc1	15.3% (inactive)
Cc1cccc(C)c1NCc1nnc(-c2ccco2)o1	97.5% (inactive)
FC(F)(F)c1cccc(-c2nnn(Cc3cc(-c4cccc(Cl)c4)no3)n2)c1	108% (inactive)
FC(F)(F)c1cccc(-n2nnc3cnc(Nc4ccc(N5CCCCC5)cc4)nc32)c1	103% (inactive)
Fc1ccc(NC(c2ccc(F)cc2)C2CCN(CCCCc3ccccc3)CC2)cc1 (stereo not given)	10.8% (inactive)
N#CC1=C(c2ccccc2)Nc2c(c(-c3ccc(Cl)cc3)nn2-c2ccccc2)C12C(=O)Nc1ccc(Cl)cc12 (stereo not given)	48.2% (inactive)
COc1cc2oc(-c3cccc(C(=O)Nc4ccc(C)cc4)c3)cc(=O)c2c(OC)c1OC	7.26% (active)
CCCCCCCCCc1cc(CN2CCCCC2)c(O)c(CN2CCCCC2)c1	60.7% (inactive)
C1=CC2(C=C1)OC21CCC2(C=CC3(C2)OC3C2CCCCC2)CC1 (stereo not given)	105% (inactive)
COc1ccc(-c2nc(SC(C)C)nc(NNC(N)=O)c2C#N)cc1	80.3% (inactive)
Cc1ccc(N=NC2C(=O)N(c3ccc(Cl)cc3)N(c3ccc(Cl)cc3)C2=O)cc1	103% (inactive)
CC(O)c1cc[cH-]c1.[Fe+2].c1cc[cH-]c1 (stereo not given)	92.9% (inactive)
CCOC(=O)CC1C(COC(=O)NC)OC(n2cnc3c(NC(=O)Nc4ccccc4)ncnc32)C1O[Si](C)(C)C(C)(C)C (stereo not given)	23.5% (inactive)
O=C(NC1=CC(=O)c2ccccc2C1=O)c1ccccc1	-30.8% (active)
C=CCN1C(=O)/C(=C\c2ccc3c(c2)CCC3)SC1=S	79% (inactive)
CC/C=C\C[C@H](O)C/C=C1/C(=O)C(Cl)=C[C@@H]1C/C=C\CCCC(=O)OC	-2.33% (active)
C=C[C@@H]1CCC/C=C/[C@@H]2C[C@H](O)C[C@H]2[C@H](O)/C=C/C(=O)O1	8.25% (active)
CCN1CCN(Cc2ccc(NC(=O)Nc3nc(-c4cc(OC)c(OC)c(OC)c4)cs3)cc2C(F)(F)F)CC1	8.19% (active)

SMILES	growth
CC/C(=C(/c1ccc(Cl)cc1)c1ccc(OCCN2CCOCC2)cc1)c1ccccc1	104% (inactive)
COc1cc(Nc2ncc3c(n2)-c2ccc(Cl)cc2C(c2c(F)cccc2OC)=NC3)ccc1C(=O)O	45.4% (inactive)
Cc1ccc(NS(=O)(=O)c2ccc(-c3cnc(C4CC4)o3)cc2)cc1	24.3% (inactive)
O=C1C(=O)N(CCCCn2cc(-c3ccccc3)nn2)c2ccccc21	118% (inactive)
COc1ccc(C(=O)Nc2ncc(Cc3ccc(Cl)cc3)s2)cc1	-11% (active)
CCc1nc(N)nc(N)c1-c1ccc(Cl)cc1	51.3% (inactive)
CCC1=C[C@H]2CN(CCc3c([nH]c4ccccc34)[C@@](C(=O)OC)(c3cc4c(cc3OC)N(C)[C@H]3[C@@](O)(C(=O)OC)[C@H](OC(C)=O)[C@]5(CC)[C@@H]6C[C@@H]6CN6CC[C@]43[C@@H]65)C2)C1	-33.4% (active)
ClCc1cccc2c(CCl)cccc12	48.2% (inactive)
CCCCOc1ncnc2nc[nH]c12	99.4% (inactive)
CC(NC(=O)c1ccccc1)C(=O)Nc1ccccc1 (stereo not given)	107% (inactive)
CC1=C(C)C(=O)C(C(C)C2=C(C)C(=O)C(C)=C(C)C2=O)=C(C)C1=O	42.5% (inactive)
N/C(=N\c1nc2ccccc2[nH]1)NC(=O)Cc1cccc2ccccc12	82.4% (inactive)
CCN(CC)CCCNc1cc(OC)cc2cccnc12	94.7% (inactive)
COc1ccc(-c2[nH]ncc2-c2cc(OC)c(OC)c(OC)c2)cc1	-35.5% (active)
COc1ccc2nc3ccccc3c(NCc3ccc(F)cc3)c2c1	-34.6% (active)
O=Nc1c(-c2c(O)[nH]c3ccc([N+](=O)[O-])cc23)[nH]c2ccc(O)cc12	3.67% (active)
O=C1/C(=C2\SC(=S)N(C3CC3)C2=O)SC(=S)N1C1CC1	104% (inactive)
COc1ccccc1NC(=O)COc1ccc(/C=C2/Oc3cc4occc4c(OC)c3C2=O)cc1OC	87.5% (inactive)
N=C(N)c1ccc(-c2ccc(-c3ccccc3)s2)cc1	-34.2% (active)
CC1=C(C(=O)c2ccccc2)C(c2ccc3c(c2)OCO3)NC(=S)N1 (stereo not given)	2.6% (active)

— PubChem BioAssay (NCI)
